# Assay results as given in PubChem BioAssay (NCI).
# Compounds without any hit were thinned out: in the full panel of roughly 83,000, 20% have a hit.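 Results are percent growth after 48 hours of single-concentration exposure. 100 means growth as in untreated cells, lower positive values show inhibition; negative values down to -100 show cell death.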 Values without a mark were called inactive. Calls of active or inactive are those of the source. How the source made its calls: active means growth percent below 10; inactive means the rest.
# Tested on: MDA-MB-468 breast
# Test: NCI-60 one-dose screen, 48 h (100 = growth as untreated, 0 = no growth, -100 = all killed)
# Settings: 10 µM unless noted
row,Compound,growth
1,Nc1nc2ccc3[nH]ncc3c2c2c1CCCC2,-46.8% (active)
2,Nc1nc(-c2cccnc2)nc2c1sc(=S)n2-c1ccccc1,103%
3,CN1CCN(c2ccc(-c3ccc4ncc(C#N)c(Nc5ccc(F)c(Cl)c5)c4c3)cc2)CC1,1.52% (active)
4,Cc1ccc(C(=O)c2ccc(C)cc2)cc1,91%
5,COC(=O)c1c2c(c(C)[n+]([O-])c1C)C(=O)C(NCc1ccc(F)c(Cl)c1)=CC2=O,-18% (active)
6,CCOC(=O)C(=CNc1cnc(Nc2ccc(N3CCOCC3)cc2)nc1Oc1ccc(OC)cc1)C(=O)OCC,61.5%
7,c1ccc2[nH]c(-c3ccc(Nc4nc(N5CCCC5)nc5[nH]ncc45)cc3)nc2c1,-38.5% (active)
8,Cc1ccc(N(CC(=O)Nc2ccc(S(=O)(=O)N3CCC(N4CCCC4)CC3)cc2)S(=O)(=O)c2ccc(Cl)cc2)cc1,-19.6% (active)
9,COc1ccc2nc(-c3ccc(-n4cncc4-c4ccc(OC)c(N)c4)cc3)sc2c1,114%
10,O=C(Cc1ccccc1)Nc1nnc(NC2CCN(c3nnc(NC(=O)Cc4ccccc4)s3)CC2)s1,125%
11,NNc1ccccc1C(=O)O,102%
12,CN(C)c1ccc(Nc2cc(-c3cccc(OC(F)(F)F)c3)nc3ccc(N4CCCC4)cc23)cc1,-48.1% (active)
13,Cc1ccc2sc3c(c2c1)OC(N)=C(C#N)C3c1cccc(F)c1 (stereo not given),-14.1% (active)
14,NC(=S)NN=C1CCCC1,14.1%
15,C/C=C(/C)n1cnc2c(Nc3ccccn3)nc(Cl)nc21,93%
16,CS(=O)(=O)c1ccc(-c2cnn3ccc(-c4cccc(S(=O)(=O)C5CC5)c4)nc23)cc1,27.7%
17,O=C1CN(CCN2CC(=O)N(Cc3ccccc3)C(=O)C2)CC(=O)N1Cc1ccccc1,107%
18,CN(C)CCNC(=O)c1ccc(-c2nc3ccc4[nH]ncc4c3c3c2C2CCC3C2)cc1 (stereo not given),16.2%
19,Cc1ccc(S(=O)(=O)c2nc(-c3ccccc3)oc2Sc2nc3ccccc3s2)cc1,52.1%
20,CC(=S)NC(=O)C(=O)/C=C1/NC(=O)C(=O)S1,102%

row,Compound,growth
1,COc1ccc(C(C)=O)c(OC)c1,97.7%
2,COc1ccc(NC(=O)CSc2nc3ccccc3c(=O)n2Cc2cc(OC)c(OC)c(OC)c2)cc1,104%
3,CCOC(=O)c1c(Cl)c2c(n1Cc1cccc(OC)c1)-c1oncc1CC2,11.1%
4,COc1ccccc1CNCCCCCCCCCCCCN1C(=O)c2ccc3c4c(ccc(c24)C1=O)C(=O)N(CCCCCCCCCCCCNCc1ccccc1OC)C3=O,-8.04% (active)
5,O=c1cc/c(=N\Nc2ccccc2)c(=O)/c1=N/Nc1ccccc1,106%
6,O=C1c2ccccc2CCC1(Br)Br,-42.2% (active)
7,CCOC(=O)c1nnn(-c2ccccc2)c1C1=CN(C)CCC1,120%
8,COC(=O)C(CC(=O)c1ccc(-c2ccccc2)cc1)c1ccccc1 (stereo not given),52.5%
9,COCCOCCOCc1n(Cc2ccc3ccccc3n2)c2ccccc2[n+]1Cc1ccc2ccccc2c1,-50.1% (active)
10,COc1ccc2c(c1)C1=NN(C(=O)CO)[C@H](c3ccc(OC(F)(F)F)cc3)[C@@H]1CC2,117%
11,CCOc1cc(Cl)c(C(C)NC(=O)c2cccc(OC)c2)cc1OCC (stereo not given),-61.6% (active)
12,Cc1ccc(S(=O)(=O)OCCN(CCOS(=O)(=O)c2ccc(C)cc2)c2c[nH]c(=O)[nH]c2=O)cc1,98.5%
13,CCOC(=O)Nc1ccc2c(ccn2C(=O)c2cccc(F)c2)c1,34.5%
14,CC1=C[C@H]2c3c(c(O)c(O)c4oc5ccccc5c(=O)c34)[C@H](c3cc(O)c(O)c4oc5ccccc5c(=O)c34)[C@H]2C(C)(C)C1,25.2%
15,CN(C)CCOc1nc2ccccc2c2c1-c1ccc(Cl)cc1C2=O,-51.1% (active)
16,C[N+](C)(C)c1ccc(CC2c3ccccc3-c3ccccc32)cc1,-24.1% (active)
17,CNC(=O)c1cc(Oc2ccc3nc(NC(=O)c4ccc(CN5CCN(C)CC5)c(C(F)(F)F)c4)sc3c2)ccn1,52.1%
18,COc1ccc(C(Cn2ccnc2)Sc2ccc(Cl)c(Cl)c2)cc1 (stereo not given),63%
19,COc1ccc(C(=O)C/C(=C\c2ccc(Cl)cc2)C(=O)NCc2ccccc2)cc1,69.7%
20,COc1cc(C2NC(c3ccc(Cl)cc3)C(C)C(=NC(=O)c3cnccn3)C2C)cc(OC)c1OC (stereo not given),91.6%
